# Laboratory results taken from the supplement of paper PMC6411743.
# ± gives the standard deviation of the averaged measurements. The full data set covers some 5,400 targets. This sample favours those with the largest changes.
# Biological target: T1, ACLY (UniProt P53396)
# T1 sequence (whole entry): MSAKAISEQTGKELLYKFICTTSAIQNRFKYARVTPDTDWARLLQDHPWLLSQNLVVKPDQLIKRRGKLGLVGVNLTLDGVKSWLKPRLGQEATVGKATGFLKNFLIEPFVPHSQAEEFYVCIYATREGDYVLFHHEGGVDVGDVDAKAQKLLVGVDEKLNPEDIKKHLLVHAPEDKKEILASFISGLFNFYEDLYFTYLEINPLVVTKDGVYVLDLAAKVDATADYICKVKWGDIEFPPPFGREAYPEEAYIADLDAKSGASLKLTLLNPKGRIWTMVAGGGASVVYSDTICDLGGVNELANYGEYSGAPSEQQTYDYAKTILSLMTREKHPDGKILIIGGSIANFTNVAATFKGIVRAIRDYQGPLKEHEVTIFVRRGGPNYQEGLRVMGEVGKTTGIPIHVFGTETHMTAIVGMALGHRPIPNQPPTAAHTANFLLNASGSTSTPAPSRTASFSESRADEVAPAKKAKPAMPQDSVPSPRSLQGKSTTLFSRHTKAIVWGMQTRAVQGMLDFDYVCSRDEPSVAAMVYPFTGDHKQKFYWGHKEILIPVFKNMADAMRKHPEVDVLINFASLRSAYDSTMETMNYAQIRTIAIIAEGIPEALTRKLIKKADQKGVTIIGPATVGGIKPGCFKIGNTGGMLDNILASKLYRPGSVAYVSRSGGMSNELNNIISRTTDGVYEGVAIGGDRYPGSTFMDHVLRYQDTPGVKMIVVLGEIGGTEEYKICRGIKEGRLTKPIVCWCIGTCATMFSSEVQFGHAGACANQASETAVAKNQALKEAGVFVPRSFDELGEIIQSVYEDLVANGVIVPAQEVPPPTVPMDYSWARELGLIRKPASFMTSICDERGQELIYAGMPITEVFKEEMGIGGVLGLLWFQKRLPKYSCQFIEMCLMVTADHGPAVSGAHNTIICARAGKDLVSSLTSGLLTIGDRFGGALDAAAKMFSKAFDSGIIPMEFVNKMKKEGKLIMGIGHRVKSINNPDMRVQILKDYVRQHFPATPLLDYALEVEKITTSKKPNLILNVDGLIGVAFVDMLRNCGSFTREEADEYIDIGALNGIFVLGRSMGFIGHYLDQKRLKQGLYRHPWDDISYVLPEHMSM
# Assay: NP40-soluble protein abundance relative to vehicle (solubility fold change) (ratio); higher = more soluble protein in presence of GTP
# Protocol: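 Solubility proteome profiling in Jurkat crude lysate. Lysate was treated with Mg-GTP (0.1-10 mM) for 10 min at room temperature and 3 min at 37 °C, then solubilised with 0.8% NP40 and benzonase, followed by ultracentrifugation. Proteins were quantified by TMT10 LC-MS/MS; the value is the NP40-soluble abundance relative to the NP40-processed vehicle, from 3 independent experiments.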
structure (smiles),measurement,setting,value
Nc1nc2c(ncn2[C@@H]2O[C@H](COP(=O)(O)OP(=O)(O)OP(=O)(O)O)[C@@H](O)[C@H]2O)c(=O)[nH]1 [guanosine triphosphate],NP40-soluble protein abundance,concentration: 0.1mM,1.06 ± 0.044
same,NP40-soluble protein abundance,concentration: 0.5mM,1.08 ± 0.088
same,NP40-soluble protein abundance,concentration: 1mM,0.972 ± 0.084
same,NP40-soluble protein abundance,concentration: 2mM,0.968 ± 0.11
same,NP40-soluble protein abundance,concentration: 4mM,0.991 ± 0.084
same,NP40-soluble protein abundance,concentration: 6mM,0.963 ± 0.11
same,NP40-soluble protein abundance,concentration: 8mM,0.97 ± 0.065
same,NP40-soluble protein abundance,concentration: 10mM,0.906 ± 0.07
